Experimental data taken from PubChem BioAssay (NCI).
Compounds without any hit were thinned out: in the full panel of roughly 83,000, 20% have a hit.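 Cell lines were cultured in 96-well plates, exposed to a single compound concentration, and assessed for percent growth 48 hours later.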 A number with no mark means an inactive call. Active and inactive are the calls of the source. The calls were made as follows: active = growth percent below 10; inactive = the rest.

The compounds below were run on HL-60(TB) leukemia (assay: NCI-60 one-dose screen, 48 h (100 = growth as untreated, 0 = no growth, -100 = all killed)). Conditions: 10 µM unless noted.
For C#CCN(C)CCCOc1ccc(NCc2ccc(/C=C/C(=O)NO)cc2)cc1Cl, the growth was 6.07% (active). COc1ccccc1N1CCN(C2=CC(=O)C(C)=C(C)C2=O)CC1 showed a growth of 113%. In the case of O=C1[C@@H]2Cc3c([nH]c4ccccc34)[C@@H](c3ccc(Cl)cc3)N2C(=O)CN1C1CCN(Cc2ccccc2)CC1, the growth is reported as -9.39% (active). For Cc1ncn(-c2ccc(/C=N/Nc3ccnc4cc(Cl)ccc34)cc2)c1C, the growth was -40.4% (active). Compound CCOC(=O)C1=C(C)Nc2nc3ccccc3n2C1c1cccc(Br)c1 (configuration not stated) has a growth of 22.8%. CCOc1cccc(/C(N)=N/C(N)=N/c2nc3ccccc3s2)c1 gave a growth of 72.2%. With Cc1ccc(C(=O)CSc2nc3ccccc3c(=O)n2C)cc1 the growth was 87.4%. CCOC(=O)c1sc(NCC(=O)Nc2cccc([N+](=O)[O-])c2)c(C(=O)OCC)c1C was tested, and the growth was 0.979% (active). Work on CC(=O)N1N=C(c2cccc(-n3cccc3)c2)CC1c1cccc(F)c1 (configuration not stated) yielded a growth of 108%. In the case of CC1(C)CC[C@]2(C(=O)NCCCCCCN(CCCN)CCCN)CC[C@]3(C)C(=CC[C@@H]4[C@@]5(C)CC[C@H](O)C(C)(C)[C@@H]5CC[C@]43C)[C@@H]2C1, the growth is reported as 99.1%. With CCOC(=O)c1c(Nc2ccccc2)nn2c(N)c(C#N)c(-c3ccc(F)cc3)nc12 the growth was 72.6%. Work on COc1c(N2CC3CCCNC3C2)c(F)cc2c(=O)c(C(=O)N/N=C/c3ccc4c(c3)OCO4)cn(C3CC3)c12 (configuration not stated) yielded a growth of 75.8%. In the case of COc1cccc(N2CCN(C3=C(Cl)C(=O)c4ncccc4C3=O)CC2)c1, the growth is reported as 9.82% (active). O=C(O)c1ccc(-n2cc(CNc3ccc(Cl)cc3)c(-c3ccc(F)cc3)n2)cc1 was tested, and the growth was 111%. COCCOc1ccc2ncc(C#Cc3cncc(C(=O)Nc4ccc(CN5CCN(C)CC5)c(C(F)(F)F)c4)c3)n2n1 was tested, and the growth was 16.7%. For CCOC(=O)c1csc(NC(=O)CSc2nc3sc4c(c3c(=O)n2-c2ccc(Cl)cc2)CCCC4)n1, the growth was 92.1%. O=C(Nc1ccccc1)Nc1nc2ccc([N+](=O)[O-])cc2[nH]1 was tested, and the growth was 70.2%. With Cc1[nH]c(C(=O)Nc2ccccc2OCc2cccc(C(=O)NCCN)c2)cc1Cl the growth was 89.6%. O=S(=O)(Nc1ccc(I)cc1Cl)c1ccc(-c2cnc(C3CC3)o2)cc1 was tested, and the growth was 9.69% (active). For COC(=O)c1[nH]nc2c1C1(C(=O)c3cccc4cccc1c34)C(C#N)=C(N)O2 (configuration not stated), the growth was 82.5%. Work on COc1ccc(OC)c([C@H]2c3[nH]c4ccccc4c3C[C@H]3C(=O)N(CCCCCCC(=O)NO)CC(=O)N23)c1 yielded a growth of 91.1%. With COC1=C(c2ccccc2)C(=O)C(OC)=C(c2ccccc2)C1=O the growth was 5.79% (active). For CN1CCN(Cc2ccc(NC(=O)c3cncc(C#Cc4cnc5ccc(N6CCSCC6)nn45)c3)cc2C(F)(F)F)CC1, the growth was -41.6% (active). Compound O=C(c1ccc(Cl)cc1)C1[C@H](c2ccc(Cl)cc2)[C@@H](c2ccccc2)NC12C(=O)Nc1ccccc12 (some centres not stated) has a growth of 49.3%. CC1OC(O[C@@H]2[C@H](O)C(CO)OC(O[C@H]3COC(O[C@H]4CC[C@]5(C)[C@H]6CC[C@]78OC[C@@]9(CC[C@](C)(C=O)C[C@H]97)C(=O)C[C@@]8(C)[C@]6(C)CC[C@H]5C4(C)C)[C@@H](O)[C@@H]3O)[C@H]2OC2OC[C@@H](O)[C@@H](O)[C@@H]2O)[C@@H](O)[C@@H](O)[C@H]1O (some centres not stated) gave a growth of 101%. With Oc1ccc(CSc2nnc(-c3ccc(Br)cc3)n2-c2ccccc2)c2cccnc12 the growth was 27.5%. Compound CCOC(=O)c1c(Nc2ccccc2)nn2c(-c3ccccc3)ccnc12 has a growth of 80.7%. In the case of O=C1Nc2ccc(Cl)cc2/C1=C/c1ccc(OCc2ccc(Br)cc2F)cc1, the growth is reported as 98%. For O=S(=O)(Nc1ccc(-n2cnc3cc(-c4ccc(O)cc4)ccc32)cc1)C1CC1, the growth was 56.9%. CC(=O)Oc1ccc(CCN2C(=O)CSC2=S)cc1 gave a growth of 57%. CCC/C=C/C=C/C(=O)N[C@@H](Cc1cc(F)cc(F)c1)C(=O)N[C@@H]1C(=O)N2CCC[C@H]2C(=O)N2CCCC[C@H]2C(=O)N[C@@H](C)C(=O)N2C[C@H](C)C[C@H]2C(=O)O[C@H]1C was tested, and the growth was 3.76% (active). For CNC(=O)c1cc(Oc2ccc3nc(NC(=O)c4ccc(CN5CCN(C)CC5)c(C(F)(F)F)c4)sc3c2)ccn1, the growth was 11.3%.
